miR-122 sensor = miR-122 Renilla sensor signal increase in Huh7, primary screen, miR-122 inhibitor project, cell-based, single point, plate reader; Huh7 miR-122 Renilla luciferase sensor, 48 h; neutral wells = 0, positive control = 100; activation (reporter increase), % at 12.5 µM; 0.3% of 340,000 active; AID 602342, 2012;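 active means mean replicate activation score at least 90 and every replicate individually at or above 90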;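 further: higher luciferase means less miR-122 activity so hits act as miR-122 inhibitors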
DENV2 CPE rescue = inhibitors of DENV2 cytopathic effect, primary screen, cell-based, plate reader, single concentration. DENV2-infected cells, cytopathic effect rescue. CPE inhibition, % at 9.99 µM. 1.7% of 350,000 active; in the data active means CPE inhibition above about 20%, passing the limit was not always enough; tested in BHK-21 cells;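 further: 0% = median of neutral control wells and 100% = median of positive control wells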
C2C12 statin = suppressors of statin myotoxicity in C2C12 myotubes, primary screen, cell-based, single point, plate reader | AID 602340, 2012 | C2C12 myotubes + simvastatin, ATP luminescence, 48 h; scaled: DMSO 0, geranylgeraniol control 100 | rescue of ATP level, % at 7.49 µM | 0.78% of 330,000 active;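 active means mean ATP rescue above about 67%, or every replicate alone reaching that limit, limit read from the data, passing the limit was not always enough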;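 further: myotubes were challenged with 10 µM simvastatin during compound exposure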
PGC1a acetyl inh = inhibitors of PGC1a acetylation signal, primary screen, cell-based, U2OS, AlphaScreen, inhibitor mode; AlphaScreen anti-acetyl-lysine; with virally co-expressed GCN5 acetyltransferase; inhibition, % at 15.6 µM; 0.17% of 350,000 active; AID 651687, 2012;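 active means every replicate shows inhibition of at least 40%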;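 further: 0% = neutral control wells and 100% = positive control wells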
PvdQ acylase = P. aeruginosa PvdQ acylase inhibitors, primary screen, biochemical, fluorescence, plate reader and imaging, single point. purified PvdQ acylase. inhibition, % at 10 µM. 0.063% of 340,000 active. AID 488965, 2010; in the data active means inhibition above about 30%, passing the limit was not always enough;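 further: 0% = vehicle neutral wells and 100% = reference inhibitor wells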
An asterisk follows results filed as active; [ ] = dose if it differs, or a comment. This is a sample that favours compounds with a hit; in the whole collection about 2.2% have one here.

Results for CNC[C@H]1Oc2c(NS(=O)(=O)c3cccs3)cccc2C(=O)N([C@H](C)CO)C[C@H]1C ?
miR-122 sensor: -4[16.7 µM]; DENV2 CPE rescue: inconclusive; C2C12 statin: -3; PGC1a acetyl inh: 1

What do the screens show for `COc1ccc(C(CCN2CCN(c3ccccc3)CC2)c2c(OC)cc(OC)c3c(-c4ccccc4)cc(=O)oc23)cc1` (stereo not given)?
miR-122 sensor: 2; DENV2 CPE rescue: 59*; C2C12 statin: 7; PGC1a acetyl inh: -20; PvdQ acylase: -6

What do the screens show for `C[C@@H]1CN([C@H](C)CO)S(=O)(=O)c2ccc(-c3ccccc3F)cc2O[C@H]1CN(C)Cc1ccncc1`?
miR-122 sensor: 14[16.7 µM]; DENV2 CPE rescue: 29*; C2C12 statin: -116; PGC1a acetyl inh: 1

How did C[C@H]1CCC/C=C/[C@@H]2C[C@H](O)C[C@H]2[C@H](O)[C@H](S(=O)c2ccc(O)cc2)CC(=O)O1 (stereo not given in full) do in these assays?
miR-122 sensor: -6; DENV2 CPE rescue: -32; PGC1a acetyl inh: 66*; PvdQ acylase: -11

What do the screens show for `COc1cccc(C(=O)N2C[C@H]3[C@@H](c4ccccc42)[C@H](CO)N3C(=O)c2ccc(F)cc2)c1`?
miR-122 sensor: -14[16.7 µM]; DENV2 CPE rescue: 27*; C2C12 statin: -15; PGC1a acetyl inh: -4

Results for CCOc1ccc(CC(=N)C2=C(O)CC(C)(C)CC2=O)cc1OCC ?
miR-122 sensor: 133*; PvdQ acylase: -12

How did C/C=C/C(=O)Nc1cccc(C2=NOC3(C2)C[C@H](C(N)=O)N(C(=O)/C=C/C)C3)c1 (stereo not given in full) do in these assays?
miR-122 sensor: -11; DENV2 CPE rescue: -6; C2C12 statin: 10; PvdQ acylase: -2

What do the screens show for `CCC(=O)N(C)C[C@H]1Oc2cc(-c3ccccc3F)ccc2S(=O)(=O)N([C@@H](C)CO)C[C@@H]1C`?
miR-122 sensor: 15[16.7 µM]; DENV2 CPE rescue: -2; C2C12 statin: 21; PGC1a acetyl inh: -5

What do the screens show for `Nc1ncc(Br)cc1S(=O)(=O)NCCc1ccccc1`?
miR-122 sensor: 105*; DENV2 CPE rescue: -4; C2C12 statin: -5; PGC1a acetyl inh: 17; PvdQ acylase: -19

How did Cc1cccc(-c2ccc([C@H]3[C@@H](CO)N4CCCCN(CCC(F)(F)F)C[C@H]34)cc2)c1 do in these assays?
miR-122 sensor: 1[16.7 µM]; DENV2 CPE rescue: -12; PGC1a acetyl inh: -19

Results for Cc1ccc(S(=O)(=O)NCCC(C)C)cc1[N+](=O)[O-] ?
miR-122 sensor: 232*; DENV2 CPE rescue: 12; C2C12 statin: -9; PvdQ acylase: 53*

What do the screens show for `CC(=O)N(C)C[C@H]1Oc2ncc(-c3ccc(F)cc3)cc2C(=O)N([C@@H](C)CO)C[C@@H]1C`?
miR-122 sensor: 5[16.7 µM]; DENV2 CPE rescue: 7; C2C12 statin: -3; PGC1a acetyl inh: 1

How did Cc1ccc(S(=O)(=O)Nc2ccc3c(c2)C(=O)N([C@@H](C)CO)C[C@@H](C)[C@@H](CN(C)S(=O)(=O)c2cn(C)cn2)OCCCC[C@H](C)O3)cc1 do in these assays?
miR-122 sensor: 7[16.7 µM]; DENV2 CPE rescue: 26*; PGC1a acetyl inh: -2

How did COc1ccc(NC(=O)N(C)C[C@@H]2OCCCC[C@H](C)Oc3ccc(NC(=O)CCC(F)(F)F)cc3C(=O)N([C@@H](C)CO)C[C@@H]2C)cc1 do in these assays?
miR-122 sensor: 1[16.7 µM]; DENV2 CPE rescue: -6; C2C12 statin: -15; PGC1a acetyl inh: -5

Results for C[C@H](CO)N1C[C@H](C)[C@@H](CN(C)CC2CCCCC2)Oc2ccc(NS(=O)(=O)c3cn(C)cn3)cc2CC1=O ?
miR-122 sensor: -4[16.7 µM]; DENV2 CPE rescue: -9; C2C12 statin: 31; PGC1a acetyl inh: -10

How did O=C(NCc1ccco1)C(c1cccnc1)N(C(=O)Cn1nnc2ccccc21)c1ccccc1 (stereo not given) do in these assays?
miR-122 sensor: 5; PGC1a acetyl inh: 3; PvdQ acylase: -26

What do the screens show for `C[C@@H]1CN([C@@H](C)CO)C(=O)Cc2cc(NC(=O)CCC(F)(F)F)ccc2O[C@H]1CN(C)Cc1ccc(Oc2ccccc2)cc1`?
miR-122 sensor: -15[16.7 µM]; DENV2 CPE rescue: 1; C2C12 statin: 87*; PGC1a acetyl inh: -6

How did CO[C@H]1CN(C)C(=O)c2cc(NC(=O)Nc3ccccc3)ccc2OC[C@@H](C)NC[C@@H]1C do in these assays?
miR-122 sensor: 1[16.7 µM]; DENV2 CPE rescue: 26*; C2C12 statin: 3

How did CSc1nc(Sc2ccc(Cl)cc2)c2ccccc2n1 do in these assays?
miR-122 sensor: -1; C2C12 statin: 146*; PGC1a acetyl inh: -3; PvdQ acylase: -3

What do the screens show for `COc1ccc(S(=O)(=O)N2CCN(C(=O)c3cccs3)CC2)cc1`?
miR-122 sensor: 1; C2C12 statin: 2; PGC1a acetyl inh: -7; PvdQ acylase: 8

How did C[C@@H]1CN([C@H](C)CO)C(=O)Cc2cc(NC(=O)Cc3cn(C)c4ccccc34)ccc2O[C@@H]1CN(C)Cc1ccc(Oc2ccccc2)cc1 do in these assays?
miR-122 sensor: -11[16.7 µM]; DENV2 CPE rescue: 6; C2C12 statin: 46; PGC1a acetyl inh: -9

How did CCCN1C[C@@H](C)[C@@H](OC)CN(C)C(=O)c2cc(NC(=O)Nc3c(C)noc3C)ccc2OC[C@H]1C do in these assays?
DENV2 CPE rescue: 0; C2C12 statin: -11; PGC1a acetyl inh: -4

What do the screens show for `C[C@@H]1CN([C@H](C)CO)C(=O)c2cccc(NS(=O)(=O)c3cn(C)cn3)c2O[C@H]1CN(C)C(=O)Nc1ccc(F)cc1`?
miR-122 sensor: 14[16.7 µM]; DENV2 CPE rescue: 71*; C2C12 statin: -3; PGC1a acetyl inh: -2

Results for C[C@@H]1CN([C@H](C)CO)C(=O)c2cc(NC(=O)Cc3cn(C)c4ccccc34)ccc2O[C@@H]1CN(C)C(=O)NC1CCCCC1 ?
miR-122 sensor: -5[16.7 µM]; DENV2 CPE rescue: -1; C2C12 statin: 30; PGC1a acetyl inh: 1

How did CCOC(=O)N(C)[C@H]1C[C@H]2c3[nH]c4ccccc4c3CCN2C(=O)[C@H]1[C@H](C)O do in these assays?
DENV2 CPE rescue: 3

How did CN(C)CC(=O)N[C@H]1CC[C@H](CCNC(=O)Nc2ccc(F)cc2)O[C@@H]1CO do in these assays?
miR-122 sensor: -3[16.7 µM]; DENV2 CPE rescue: -1; C2C12 statin: -10; PGC1a acetyl inh: -7

Results for C[C@H](CO)N1C[C@H](C)[C@@H](CN(C)S(=O)(=O)c2ccc(Cl)cc2)Oc2c(NC(=O)c3nc4ccccc4s3)cccc2C1=O ?
miR-122 sensor: 6[16.7 µM]; DENV2 CPE rescue: 25*; C2C12 statin: -9; PGC1a acetyl inh: 5

Screening results (PubChem)
